Compound activity: PubChem BioAssay, several laboratories
ZTA counter: blocks Epstein-Barr virus ZTA, an EBNA-1 counter-screen; P03206; ZTA-DNA binding, fluorescence polarization; inhibition, % at 11 µM; actives 0.15% (n = 320,000); AID 2234; in the data active = inhibition above about 33%
PG9 binder: binders of HIV-1 gp120 antibody PG9, primary screen, biochemical, TR-FRET; inhibition, % at 6.7 µM; HIV-1 gp120 / PG9 antibody interaction; TR-FRET gp120-PG9 antibody binding; AID 624416, 2012; actives 0.43% (n = 360,000); in the data active = inhibition above about 8.5%
p47phox inh: p47phox/p22phox peptide binding inhibitors, primary screen, biochemical, uHTS, NADPH oxidase regulatory subunit. actives 0.53% (n = 220,000). fluorescence polarization, 2 h. Neutrophil cytosol factor 1 (Homo sapiens), P14598. inhibition, % at 24.7 µM;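 active = inhibition above about 30%, limit read from the data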;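 also: 0% = p47phox with labelled peptide and 100% = labelled peptide alone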
aDG glyco up: activators of alpha-DG glycosylation, primary screen, uHTS, Pro5-aDG cells, AlphaScreen; AID 624168, 2012; alpha-DG glycosylation AlphaScreen (IIH6); 0% Pro5, 100% B10-LARGE cell signal; actives 0.22% (n = 360,000); activation, % at 10 µM;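 active = activation of at least 8% versus controls, or a plate z-score of at least 8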;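 also: Pro5 are CHO cells carrying HIG-tagged alpha-DG that lacks glycosylation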
Rev-erbA mod: modulators of Rev-erb alpha DNA binding, primary screen, biochemical, FITC-DNA, fluorescence polarization, uHTS; Nuclear receptor subfamily 1 group D member 1 (Homo sapiens), P20393; Rev-erbα–FITC-DNA binding, 90 min; activity, % at 10 µM; actives 0.79% (n = 370,000); AID 1259318, 2017;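 active = activity above about 14%, limit read from the data; passing the limit was not always enough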;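 also: 0% = DMSO wells with 35 nM protein and 100% = DMSO wells with 750 nM protein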
Target sequence (P20393 whole entry, looked up): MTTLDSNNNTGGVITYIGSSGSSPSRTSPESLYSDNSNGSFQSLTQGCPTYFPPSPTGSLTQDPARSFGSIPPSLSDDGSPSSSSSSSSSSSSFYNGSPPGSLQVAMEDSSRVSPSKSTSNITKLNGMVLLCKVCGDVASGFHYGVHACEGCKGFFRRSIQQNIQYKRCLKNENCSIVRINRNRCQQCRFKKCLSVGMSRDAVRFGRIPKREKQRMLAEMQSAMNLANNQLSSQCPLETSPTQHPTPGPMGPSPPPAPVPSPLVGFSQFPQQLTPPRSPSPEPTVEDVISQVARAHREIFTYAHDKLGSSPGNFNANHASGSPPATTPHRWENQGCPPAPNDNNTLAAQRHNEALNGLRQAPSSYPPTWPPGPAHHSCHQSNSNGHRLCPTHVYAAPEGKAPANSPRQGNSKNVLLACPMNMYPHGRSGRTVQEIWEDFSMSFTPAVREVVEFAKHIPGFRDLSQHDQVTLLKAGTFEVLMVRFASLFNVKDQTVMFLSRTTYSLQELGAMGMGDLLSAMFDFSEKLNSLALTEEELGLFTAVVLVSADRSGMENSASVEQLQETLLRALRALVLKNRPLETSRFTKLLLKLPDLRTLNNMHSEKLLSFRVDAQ
EBNA-1 inhibitor: EBNA-1 DNA-binding inhibitors, primary screen, biochemical, fluorescence polarization; actives 0.34% (n = 300,000); inhibition, % at 14.8 µM; in the data active = inhibition above about 28%
Rev-erbA confirm: modulators of Rev-erb alpha DNA binding, confirmation, biochemical, FITC-DNA, fluorescence polarization, single point; shares compounds with Rev-erbA mod; 90 min; activation, % at 25 µM; actives 61% (n = 3,000); AID 1259319, 2017;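 active = activation at or above a set limit, or at least 3 SD above the negative control mean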;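 also: 0% = 35 nM protein with DMSO and 100% = 750 nM protein high control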
RORg counter: modulation of RORgamma DNA binding, dose response, counter-screen for Rev-erb alpha modulator project, biochemical, fluorescence polarization, FITC-DNA; shares compounds with Rev-erbA mod; purified RORgamma protein-FITC-DNA binding; IC50, µM; actives 8% (n = 910);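 active = Compounds whose fitted half-maximal concentration for disrupting protein-DNA binding is below 10 micromolar; the record names Rev-erb in its text, so the target is in doubt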
Starred values were filed as active, the others as inactive; i = inactive; . = no result given. The list is not random: actives were taken first. Their share in the collection is about 1.9%.

SMILES | ZTA counter | PG9 binder | p47phox inh | aDG glyco up | Rev-erbA mod | EBNA-1 inhibitor | Rev-erbA confirm | others
Cc1c(C)n(Cc2ccc(-c3ccccc3C(=O)O)cc2)c2ccc(C(=O)N[C@@H](C)c3ccc([N+](=O)[O-])cc3)cc12 | . | . | . | . | 0 | . | .
Cc1sc2nc(-c3ccco3)oc(=O)c2c1C | -9 | 4 | -1 | 0 | 3 | 3 | .
Cc1ccc2nsnc2c1NC(=O)c1sc2ccccc2c1Cl | 1 | 5 | -9 | 0 | 31* | 14 | 32* | RORg counter=>40
CC(NC(=O)c1ccc(-c2cc(C(F)(F)F)ccc2Cl)o1)c1ccccc1 (stereo not given) | -17 | 4 | -4 | 0 | 30* | 6 | 45* | RORg counter=0.78*
O=c1[nH]c2c(oc3ccccc32)c(=O)n1Cc1ccccc1 | . | 2 | . | 0 | -5 | . | .
CC(=O)Nc1sc2c(c1-c1nc3ccccc3s1)CCCN(C(C)C)C2 | . | . | . | . | -2 | . | .
Cn1c(N)c(C(=O)CSc2nc3ccccc3c(=O)n2Cc2ccccc2)c(=O)n(C)c1=O | 0 | 0 | -12 | 0 | 13 | 4 | .
Cc1nonc1NC(=O)CSc1nc2cc(Cl)ccc2c2c1CCCC2 | 14 | . | -10 | 0 | 173* | 12 | 132*
COc1ccc(C(=O)N=C2SC3CS(=O)(=O)CC3N2c2ccc(N(C)C)cc2)cc1OC (stereo not given) | -1 | -2 | . | 0 | 53* | -4 | 12
O=C1NC(Cc2ccccc2)c2nc3ccc(Cl)cc3c(=O)n2-c2cc3ccccc3cc21 (stereo not given) | . | -1 | . | 0 | 22* | . | 2
C=CCn1c(=O)c(C(=O)NCCc2ccc(Cl)cc2)c(O)c2cc(OC)c(OC)cc21 | -16 | 0 | . | 0 | 29* | -16 | 4
Cc1ccc(-n2nnnc2SCC(=O)c2c(N)n(C3CC3)c(=O)[nH]c2=O)cc1C | -26 | 2 | . | 0 | 21* | . | 14*
C[C@H]1CCCN1c1cccc2c1S(=O)(=O)N(C1CC1)CCCO2 | . | . | . | . | 7 | . | .
CC(=O)Nc1ccc(NC(=O)CSc2nc3ccccc3nc2N2CCC(C)CC2)cc1 | -22 | -2 | . | 0 | 45* | -2 | 21*
Cc1ccc2c(c1)C(CS(=O)(=O)NCc1ccccc1)NC2 (stereo not given) | . | . | . | . | -4 | . | .
Fc1ccccc1-c1n[nH]c(=S)n1N=Cc1ccc(OCc2ccccc2)cc1 | . | . | . | . | -7 | . | .
CCOC(=O)c1c(NC(=O)c2cc3n(n2)C(C(F)(F)F)CC(c2ccccc2)N3)sc(C)c1C (stereo not given) | 18 | -2 | -19 | 0 | 36* | 8 | 6
Cc1ccc2cc(-c3noc(C4CCCCC4)n3)c(=O)[nH]c2c1 | 3 | 0 | -1 | 0 | 41* | -4 | 34* | RORg counter=>40
CC(C)CNc1cccc2c1S(=O)(=O)N(Cc1cn(Cc3cccc(C(F)(F)F)c3)nn1)Cc1ccccc1O2 | . | . | . | . | 3 | . | .
N#C/C(=C/c1ccc(N2CCOCC2)o1)C(=O)Nc1ccccc1 | . | -16 | -14 | 0 | 53* | . | 26*
COc1ccc(OC)c(CN2C(=O)CCCCC2(C)c2nnnn2C2CCCC2)c1 (stereo not given) | . | . | . | . | 3 | . | .
NC(=O)C(c1ccccc1)(c1ccccc1)[C@H]1CCN(CCc2ccc3c(c2)CCO3)C1 | . | . | . | . | 8 | . | .
C[C@@H]1CC2C3C[C@H](F)C4=CC(=O)C=C[C@]4(C)[C@@]3(F)[C@@H](O)C[C@]2(C)[C@@]1(O)C(=O)CO (stereo not given in full) | . | . | . | . | 6 | . | .
O=C(NC(=S)Nc1ccc2oc(-c3ccncc3)nc2c1)c1ccccc1F | -2 | -1 | -81 | 1 | 37* | -18 | 16
COc1ccc(OC)c(NC(=O)c2sc3nc(Cc4ccccc4)cc(C(F)(F)F)c3c2N)c1 | -5 | -1 | -34 | 0 | 82* | -6 | 29*
SMILES | ZTA counter | PG9 binder | p47phox inh | aDG glyco up | Rev-erbA mod | EBNA-1 inhibitor | Rev-erbA confirm | others
CC1=C(C(=O)OC2CCCCC2)C(c2ccccc2Br)NC(=O)N1 (stereo not given) | 3 | 0 | . | 0 | 15* | -13 | 15
CCC(C(=O)Nc1nnc(-c2ccco2)s1)c1ccccc1 (stereo not given) | 10 | 1 | -21 | 0 | 15* | 4 | 5
COc1ccc2cc(CCN3C(=O)c4ccccc4C3=O)c(=O)[nH]c2c1 | -12 | 1 | 5 | 0 | 28* | 1 | 20*
N#Cc1ccc(/C=C2\CC3(OC(=O)c4ccc(F)cc4)CCCN2C3)cc1 (stereo not given) | . | . | . | . | 3 | . | .
CCOC(=O)CNC(=O)CSc1nnc(-c2ccc(C(C)(C)C)cc2)n1-c1ccc(Cl)cc1 | . | . | . | . | 4 | . | .
COC(=O)[C@]12C[C@H](CC(=O)N3CCN(C(=O)C4CC4)CC3)C(=O)N(CCC3=CCCCC3)C1=C[C@H](C1CCCC1)O[C@@H]2C | . | . | . | . | 3 | . | .
Nc1[nH]c(C(=O)c2ccccc2)c(-c2cccc3ccccc23)c1C(=O)c1c(-c2ccccc2)[nH]c2ccccc12 | . | . | . | . | 11 | . | .
CCN(CC)S(=O)(=O)c1ccc(C(=O)OCCN2C(=O)c3cccc4c(N5CCOCC5)ccc(c34)C2=O)cc1 | 1 | 1 | -98 | 0 | 278* | 7 | 217* | RORg counter=>40
CCCCCc1ccc(NC(=O)O[C@@H]2CC[C@@]34CCCN3C(=O)CCC[C@H]4C2)cc1 | . | . | . | . | 0 | . | .
Cn1c2ccccc2c(=O)c2c(=O)n(Cc3cccc4ccccc34)cnc21 | . | . | . | . | 18* | . | 20*
O=C(CSc1nc2ccccc2c(=O)n1-c1ccc(F)cc1)Nc1cc(S(=O)(=O)N2CCOCC2)ccc1Cl | 9 | -1 | -35 | 0 | 65* | -2 | 34* | RORg counter=>40
CSC1=C(C#N)C(c2ccccc2Cl)C2=C(N1)c1ccccc1C2=O (stereo not given) | -2 | 0 | 4 | 0 | 62* | -1 | 20*
O=C(CCCCCn1c(=S)[nH]c2ccc(Br)cc2c1=O)NCC1CCCO1 (stereo not given) | -6 | 6 | -7 | 0 | 3 | 0 | .
C=CCSc1nc(-c2ccccc2)c2cc(Cl)ccc2n1 | 6 | 0 | -7 | 0 | 5 | 1 | .
COc1ccc(Cl)cc1Nc1nc(C)nc2c1oc1ccccc12 | -2 | 0 | . | 0 | 15* | 6 | 23*
O=C(C1CCCN(S(=O)(=O)c2ccc([N+](=O)[O-])cc2)C1)N1CCN(Cc2ccccc2)CC1 (stereo not given) | . | . | . | . | -1 | . | .
CCOC(=O)c1c(NC(=O)c2nc3n(n2)C(C(F)F)CC(C)N3)sc2c1CCCC2 (stereo not given) | -1 | 0 | -8 | 0 | 22* | 6 | 7
CC(NC(=O)c1ccccc1NC(=O)c1ccco1)c1ccccc1 (stereo not given) | 0 | 1 | -3 | 0 | 21* | 2 | 22*
